# A selection follows.
# aSyn 5UTR act = Activators working through SNCA 5'UTR binding (MLPCN) | alpha-synuclein 5'UTR reporter, activators screen | activity score, % (tested at 7.5 µM), hits read low | 300,000 compounds, 7.1% hits | AID 1814; in the data active means activity score below about -60%
# Starred values were filed as active, the others as inactive.
SMILES,aSyn 5UTR act
O=C(Nc1ccc(N2CCCC2)cc1)c1cc(Cl)ccc1Cl,-241*
CCCC(=O)NC(=S)Nc1ccc(C(C)=O)cc1,-84*
Cn1cc(C(=O)Nc2ccc3c(c2)CCC3)cn1,-105*
O=C(COc1ccccc1)Nc1nnc(C23CC4CC(CC(C4)C2)C3)s1,-75*
O=[N+]([O-])c1cc(N=Nc2ccc3ccccc3c2)ccc1O,-104*
O=C(NC1CCCCC1)C(=O)c1c[nH]c2ccccc12,-115*
O=C(c1ccco1)N1N=C(c2ccc3nccnc3c2)CC1c1ccccc1 (stereo not given),-67*
Cc1ccc(C(=O)Nc2ncc(Cc3ccc(F)cc3)s2)o1,-107*
N#CC1(NC(=O)Cn2ncc(Cl)c(Cl)c2=O)CCCCC1,-206*
Cc1ccc(C(=O)/C=C/Nc2ccc3c(c2)OCO3)cc1,-182*
CCc1ccc2nc(NC(=O)CSCc3c(C)noc3C)sc2c1,-73*
CNc1ccc(/C=C(\C#N)c2ccccn2)cc1[N+](=O)[O-],-157*
Cc1c(/C(O)=C2\C(=O)C(=O)N(CCN(C)C)C2c2cccs2)cnn1-c1ccccc1 (stereo not given),-88*
CN(C)CCN(C(=O)c1ccc(S(=O)(=O)N(C)c2ccccc2)cc1)c1nc2cc3c(cc2s1)OCCO3,-64*
O=C(Cn1c2ccccc2c(=O)c2ccccc21)N/N=C/c1ccc(N2CCCC2)c([N+](=O)[O-])c1,111
COc1cc(NC(=O)/C=C/c2ccccc2[N+](=O)[O-])cc(OC)c1,-114*
Cc1cccc(NC(=O)/C=C/c2ccc(Cl)cc2)n1,-158*
COc1ccc(C)cc1NS(=O)(=O)c1ccc(NC(=O)CN(c2cc([N+](=O)[O-])ccc2C)S(C)(=O)=O)cc1,114
Clc1c(CSc2nc3ccccc3o2)nc2ccccn12,-117*
O=C1C(Cl)=C(NCCCN2CCOCC2)C(=O)N1CCc1ccccc1,-126*
COc1ccc(/C=C/C(=O)Nc2ccccc2C)cc1S(=O)(=O)N1CCOCC1,-87*
CCOC(=O)c1ccc(NC(=O)c2ccccc2)cc1,-252*
Cc1cc2nc(C3CCN(Cc4nnnn4Cc4ccccc4)CC3)[nH]c2cc1C,74
CN(C)CCCNc1cc(C(C)(C)C)nc2c(-c3ccc(Cl)cc3)cnn12,108
Cc1ccccc1Nc1c(-c2ccc(N3CCOCC3)cc2)nc2cnccn12,-67*
SMILES,aSyn 5UTR act
O=C(CSc1nnc(-c2ccc(C(F)(F)F)cn2)o1)Nc1ccccc1Cl,-98*
CCSc1n[nH]c(=S)s1,-89*
NS(=O)(=O)c1ccc2nc(NC(=O)Nc3ccc(F)cc3)sc2c1,-98*
COc1ccc(-c2cc(C(F)(F)F)nc(S(C)(=O)=O)n2)cc1,-103*
c1ccc(CCCc2nc(-c3ccccn3)no2)cc1,-70*
COc1ccc2c(c1)CC/C(=C\Nc1ccc3c(c1)OCO3)C2=O,-197*
O=C(Nc1nc2ccccc2s1)C1CCN(S(=O)(=O)c2cc([N+](=O)[O-])ccc2Cl)CC1,-81*
CC1=NN(C(N)=S)C(=O)C1N=Nc1cccc(Cl)c1C (stereo not given),-184*
Cc1ccc2nc(NC(=S)NC(=O)c3cccs3)sc2c1,-104*
O=C(NC12CC3CC(CC(C3)C1)C2)c1ccc(-c2cccc(Cl)c2)o1,-133*
O=C(NN(c1ccccc1)c1ccccc1)c1ccc([N+](=O)[O-])o1,-83*
Cc1cc(NC(=O)CSc2nc3c(cc2C#N)CCCC3)no1,-74*
O=C(NCC1CCCO1)c1ccc(COc2ccccc2)cc1 (stereo not given),-78*
Cc1ccc(C)c(NC(=S)NNC(=O)c2sccc2C)c1,-69*
Nc1nnc(SCC(=O)c2ccc3ccccc3c2)s1,-135*
Cc1csc(NC(=O)c2sccc2C)n1,-68*
Cc1c(Cl)ccc2sc(NC(=O)C3CC3)nc12,-85*
CS(=O)c1nc(-c2ccc(Br)cc2)cc(-c2ccccc2)c1C#N (stereo not given),120
N#CC(C#N)=c1ccc2c(c1)NC1(CCCCC1)N=2,-337*
CC(C)C(=O)Nc1ccc(NC(=O)c2ccco2)cn1,-86*
CCN(CC)S(=O)(=O)c1cccc(-c2cn3cc(C)ccc3n2)c1,-78*
COc1cc(CN2CCC(C(=O)NCC(C)(C)CN(C)C)CC2)ccc1OCc1ccccc1,-67*
O=C(N/N=C/c1nn(-c2ccccc2)cc1-c1ccc(Cl)cc1)c1ccncc1,-64*
CN(CCc1ccccn1)C(=O)CCc1nnc(CCCc2ccccc2)o1,-91*
COc1ccc(C(=O)Nc2cc(OC)c(Cl)cc2OC)cc1,-120*
SMILES,aSyn 5UTR act
O=c1c(O)c(-c2ccc3c(c2)OCO3)oc2ccccc12,-133*
Cc1cccnc1Nc1nc(-c2ccc(O)cc2O)cs1,-188*
O=C(Nc1cccc(O)c1)c1ccc(Br)c(S(=O)(=O)N2CCCCC2)c1,-70*
N#C/C(=C\c1c[nH]c2ccccc12)C(=O)NCC1CCCO1 (stereo not given),-73*
CCN1CCN(Cc2ccc(NC(=O)Nc3ccccc3Cl)cc2)CC1,-87*
COc1ccc(C(=O)CNc2ccccc2CO)cc1,-70*
Cn1c(-c2ccccc2)cnc1N,-122*
CCCCOC(=O)Nc1nc2ccc(OC)cc2s1,-103*
O=c1c2c3nc4ccccc4nc3n(/N=C/c3ccccn3)c2ncn1-c1ccccc1,-238*
CN(C)c1ccc(/C=N/NC(=O)c2ccc3c(c2)OCO3)cc1,-104*
Cc1ccc(Cn2ccc(-c3cnc(-c4ccccc4)s3)n2)cc1,-128*
O=c1cc(N2CCN(c3ccccc3Cl)CC2)[nH]c(=O)n1Cc1ccc(F)cc1,-72*
Clc1ccc(-c2nnc(N3CCOCC3)o2)cc1,-71*
Clc1ccc(-n2ncc3c(NCc4ccc5c(c4)OCO5)ncnc32)cc1,-81*
N/C(=N\OC(=O)c1cccc(F)c1)c1cccc([N+](=O)[O-])c1,-104*
CCc1nnc(NC(=O)CSc2ccc(-c3nc4ccc(C)cc4[nH]3)cn2)s1,-159*
Cc1cccc(-c2nnc(NC(=O)c3cccs3)s2)c1,-113*
N#C/C(=C\c1cccs1)Sc1nc2ccccc2s1,-68*
CN(C(=O)/C=C/c1ccccc1)C1CCCCC1,-98*
c1ccc(OCCSc2nnnn2C2CCCCC2)cc1,-122*
COc1ccc2cc(C3CC(c4cccs4)=NN3S(C)(=O)=O)c(Cl)nc2c1 (stereo not given),-62*
Nc1nc(-c2cc3ccccc3o2)cs1,-132*
CCC(=O)N1CCc2nc(-c3ccccc3)sc2C1,-179*
Cc1cc(C(=O)CS(=O)(=O)c2ccc(F)cc2)cc(C)c1O,-80*
Cc1ccc(NC(=O)CSCc2ccc(F)cc2)cc1,-81*
SMILES,aSyn 5UTR act
CCCOc1cccc(C(=O)NC(=S)Nc2ccc(N3CCN(C)CC3)cc2)c1,-69*
CCOCC(=O)Nc1c(C(=O)Nc2ccc3c(c2)OCO3)oc2ccccc12,-151*
O=C(Nc1ccccc1)c1ccc(-c2ccccc2)s1,-215*
O=c1c(Cl)nc2cc(Cl)ccc2n1CCNc1ncc(C(F)(F)F)cc1Cl,110
COC(=O)c1ccc(/C=N/NC(=O)c2cccc(F)c2)cc1,-134*
Cc1nc(SC(C)C(=O)NCC2CCCO2)c2cc(-c3ccccc3)sc2n1 (stereo not given),-107*
CCOC(=O)C1CCN(C(=O)COc2ccc(Cl)cc2)CC1,-75*
COc1ccc2cc(-c3cc(C(=O)OCC(=O)Nc4c(C)n(C)n(-c5ccccc5)c4=O)c4ccccc4n3)ccc2c1,52
OCc1c(OCc2cccc(F)c2)ccc2ccccc12,-111*
CC(C)(C)c1ccc(/C=C/C(=O)Nc2cccnc2)cc1,-232*
O=C1C(C=NCCCN2CCCC2=O)=C(O)c2ccccc21,-113*
Cc1cccc(NC(=O)Nc2cccc(F)c2)n1,-119*
COC(=O)c1cnc(Oc2ccc(NC(=O)NC(=O)c3ccccc3Cl)cc2)cc1C(F)(F)F,-63*
CN(C)CC(CCC(CN(C)C)C(O)(c1ccccc1)c1ccccc1)C(O)(c1ccccc1)c1ccccc1 (stereo not given),101

# Screens from PubChem BioAssay.
